Results taken from PubChem BioAssay AID1645855 (Buhrlage Lab, Dana-Farber Cancer Institute and Novartis …, 2021).
The campaign covered roughly 47,000 compounds. About 3,100 (6.6%) were called active. The full list was thinned out, with actives kept by preference. A number with no mark means an inactive call. Rule as the data show it: active = inhibition above about 30%; inactive = the rest.

biological target: Ubiquitin carboxyl-terminal hydrolase 17-like protein 5 (Homo sapiens) (UniProt A8MUK1); test: blocks human USP17 ubiquitin-rhodamine cleavage (AID 1645855); details: purified USP17, Ub-rhodamine cleavage fluorescence, 3 h; at 50 µM; stronger effect = higher value
Sequence (A8MUK1 whole entry, looked up): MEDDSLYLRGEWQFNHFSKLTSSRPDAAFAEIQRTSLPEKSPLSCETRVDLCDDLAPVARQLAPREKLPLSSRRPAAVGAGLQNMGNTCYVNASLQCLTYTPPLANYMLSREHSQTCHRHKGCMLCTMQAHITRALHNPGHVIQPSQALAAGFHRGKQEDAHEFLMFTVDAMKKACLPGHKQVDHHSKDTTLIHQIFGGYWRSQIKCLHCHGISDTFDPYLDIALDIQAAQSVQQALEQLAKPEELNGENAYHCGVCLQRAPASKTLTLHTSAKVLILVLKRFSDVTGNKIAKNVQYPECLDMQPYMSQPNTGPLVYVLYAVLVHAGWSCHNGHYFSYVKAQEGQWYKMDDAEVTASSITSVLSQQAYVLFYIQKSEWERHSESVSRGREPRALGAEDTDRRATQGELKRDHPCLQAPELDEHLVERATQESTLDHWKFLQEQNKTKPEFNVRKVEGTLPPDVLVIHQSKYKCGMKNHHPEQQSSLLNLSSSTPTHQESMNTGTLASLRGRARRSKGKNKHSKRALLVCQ

| Structure (SMILES) | inhibition |
| --- | --- |
| COC(=O)c1ccc(CN2CCN(c3cnn4cnnc4c3)CC2)cc1 | 0.152% |
| CN1CCc2c(sc3nc(SCCc4ccccc4)n(-c4ccccc4)c(=O)c23)C1 | 41.9% (active) |
| CCOc1ccc2c(c1)c(=O)c(C(=O)c1ccccc1)cn2CC(=O)Nc1ccc(OC)cc1 | -0.53% |
| COc1ccc(CC(=O)Nc2cnc(-c3ccccc3)nc2)cc1 | 2.89% |
| CC(=O)c1cccc(NC(=O)c2cccc(-c3nc(-c4ccccc4)no3)c2)c1 | 1.73% |
| O=C(Nc1ccc2c(c1)OCO2)c1sc2cc(Cl)ccc2c1Cl | -7.31% |
| NC(=O)c1c(NC(=O)c2ccccc2Oc2ccccc2)sc2c1CCN(Cc1ccccc1)C2 | 30.4% (active) |
| O=C(c1cccnc1)N1CCN(c2cc(-c3ccccc3)[nH]n2)CC1 | -26.3% |
| O=C(Cc1ccc(F)cc1)Nc1ccccc1Cc1ccccc1 | 27.4% |
| CCn1cc(CN2C[C@@H](O)[C@H](NC(=O)c3ccccn3)C2)c(C)n1 | 12.4% |
| C[C@H](NC(=O)c1ccc2c(c1)OCO2)c1nc2cc(-c3ccc(F)cc3)ncn2n1 | 35% (active) |
| CC(NC(=O)c1ccc2c(c1)OCCO2)c1ccc2c(c1)OCCCO2 (stereo not drawn) | -21.9% |
| COc1ccc(S(=O)(=O)N(C(=O)c2ccccc2)c2ccc3oc4c(c3c2)CCCC4)cc1 | -2.79% |
| CC(CCc1ccccc1)NC(=O)/C=C/c1cccc([N+](=O)[O-])c1 (stereo not drawn) | 6.91% |
| CNC(=O)c1cc(-c2ccccc2)c(N2CCOCC2)s1 | 2.58% |
| COc1ccc(C(NC(=O)CN(C)Cc2ccc3c(c2)OCO3)c2ccccc2)cc1 (stereo not drawn) | 35.3% (active) |
| CC1=C2C[C@@H]3C(CN4CCN(c5ccccn5)CC4)C(=O)O[C@@H]3C[C@@]2(C)CCC1 (stereo partly drawn) | -3.81% |
| COc1ccc(NC(=O)CSc2ncccc2C(=O)N2CCC(Cc3ccccc3)CC2)cc1OC | 11% |
| CCOC(=O)c1cnc2c(C(F)(F)F)cccc2c1Sc1ccc(C)cc1C | 3.52% |
| CC(=O)Nc1ccc(-n2cnc(C(=O)NCc3ccc(C)cc3)c2)nc1 | 64.2% (active) |
| O=C(O)c1cc(S(=O)(=O)NC2CCCc3ccccc32)ccc1O (stereo not drawn) | -9.75% |
| CN1CC(c2ncn[nH]2)c2cc(C(=O)NCc3ccccc3)ccc21 (stereo not drawn) | -5% |

| Structure (SMILES) | inhibition |
| --- | --- |
| COc1cc(OC)cc(C(=O)Nc2ccc(S(=O)(=O)Nc3cc(C)on3)cc2)c1 | 3.28% |
| CNc1cnc(CC2CCCN(C(=O)c3scnc3C)CC2)cn1 (stereo not drawn) | -9.92% |
| CC(C)NC(=O)[C@H](C)NC(=O)N1CCn2c1nc1ccccc12 | -12.1% |
| CC(=O)N1CCN(c2cc(N3CCCCC3)nc(C)n2)CC1 | -36.6% |
| Cc1nn(C)c(C)c1CN(C(=O)Cn1cc(C(C)C)nn1)C1CC1 | -1.87% |
| CCn1c(=O)c(CCC(=O)N2CCN(c3ccccc3)CC2)nc2c(C)nn(-c3ccccc3)c21 | 5.12% |
| Cc1ccc(NC(=O)CCn2cnc3c2c(=O)n(C)c(=O)n3C)cc1 | -13% |
| CCc1ccc(NC(=O)Cn2cnc(S(=O)(=O)N3CCOCC3)c2)cc1 | 24.3% |
| COC(=O)c1cc2c(ccn2C)n1CC(=O)N1CCN(Cc2ccc3c(c2)OCO3)CC1 | -63.5% |
| CC(C)OC(=O)c1cc2c(ccn2-c2ccc(F)cc2)n1Cc1ccccn1 | 9.79% |
| C[C@@H]1O[C@@H](OC2[C@H](Oc3cc(O)c4c(c3)OC(c3ccc(O)cc3)CC4=O)O[C@H](CO)[C@@H](O)[C@@H]2O)[C@H](O)[C@H](O)[C@H]1O (stereo partly drawn) | 0.6% |
| Cc1nccc(C2CN(C(=O)CCc3c[nH]c4ccccc34)CCO2)n1 (stereo not drawn) | -0.542% |
| Cc1ccc(Cn2cc(-c3noc(-c4ccc[nH]4)n3)nn2)cc1 | 0.022% |
| O=C(Cc1cccc(F)c1)NC1(c2nc(C3CC3)no2)CCCCC1 | 5.03% |
| O=C(Nc1ccc(Cl)cc1F)c1cc(-c2ccccn2)n[nH]1 | 83.2% (active) |
| CN(c1ccccc1)c1nc(=O)n(CC(=O)Nc2ccc3c(c2)OCCO3)c2ccccc12 | 54% (active) |
| Cc1nc(-c2ccc(C)c(S(=O)(=O)NCc3ccccc3Cl)c2)cs1 | 28% |
| O=C(c1cc(Cl)ccc1F)N1CCC(c2nc(C3CC3)n[nH]2)CC1 | -2.96% |
| O=C(Nc1nc(-c2ccc3c(c2)CCN3C(=O)c2ccccc2F)cs1)c1cccnc1 | 77.7% (active) |
| Cc1noc(C)c1COc1cccc(C(=O)NC(C)c2cc3ccccc3o2)c1 (stereo not drawn) | 1.56% |
| Cc1noc(-c2cccn(Cc3cc(F)ccc3F)c2=O)n1 | 5.57% |
| CCOC(=O)c1cc2c(ccn2-c2ccc(F)cc2)n1Cc1ncc(C)c(OC)c1C | -32% |

| Structure (SMILES) | inhibition |
| --- | --- |
| Cn1nccc1-c1cccc(-c2noc(-c3ccoc3)n2)c1 | -3.53% |
| Cc1nc(-c2ccc(C(=O)NCc3ccc4c(c3)OCO4)cc2)cs1 | 29.5% |
| Cn1c(=O)c2ncn(CC(=O)Nc3ccc(-c4nc5ccccc5o4)cc3)c2n(C)c1=O | 8.05% |
| O=C(COc1cccc2ccc(N3CCC(Cc4ccccc4)CC3)nc12)Nc1cccc(F)c1 | 46.2% (active) |
| O=C(CCCC1=NS(=O)(=O)c2ccccc2N1)Nc1ccc(C(=O)O)cc1 | 25.1% |
| CCC(=O)NC(=NCCc1c[nH]c2ccc(Cl)cc12)Nc1nc(C)cc(C)n1 | 43.9% (active) |
| CC(=O)CCCSc1ncnc2c1sc1nc(N3CCOCC3)c3c(c12)CC(C)(C)OC3 | 16.1% |
| CC(=O)N1CC[C@H]2COC(=O)N(Cc3ccccc3)[C@@H]2C1 | 5.56% |
| CCc1nnc(NC(=O)C2CCN(C(=O)c3ccc(F)cc3)CC2)s1 | 5.9% |
| O=C(CCc1nnc2ccc(N3CCCC3)nn12)NCc1ccc(F)cc1 | 11.5% |
| CS(=O)(=O)Nc1cccc(C#CCN)c1 | -24.2% |
| Cc1ccccc1NC(=O)Cc1csc2nc(-c3ccc(F)cc3)cn12 | 86% (active) |
| Cc1ccc(S(=O)(=O)N2Cc3ccccc3CN3C(=O)NC(=O)C3C2)cc1 (stereo not drawn) | 4.38% |
| COc1ccc(-c2cc(=O)oc3c(C)c(OCc4ccccc4F)ccc23)cc1 | 49.1% (active) |
| COCCCNC(=O)[C@H](Cc1ccccc1)NC(=O)N1CCn2c1nc1ccccc12 | -0.405% |
| O=C(Cc1ccccc1)Nc1ccc(-c2nc3cnccc3o2)c(O)c1 | 63.3% (active) |
| COc1cccc(N2CCN(C(=O)C3CCN(c4ncnc5onc(C)c45)CC3)CC2)c1 | -20.4% |
| CC/C=C\[C@@H]1O[C@H]1C1=C(C)C(=O)C2(O1)C(=O)NC(OC)(C(=O)c1ccccc1)C2O (stereo partly drawn) | -4.56% |
| CN(C)C(=O)c1cccnc1-c1nc2ccccc2s1 | 9.06% |
| Cc1c(CC(=O)NCC(=O)O)c(=O)oc2c(C)c(O)ccc12 | -3.52% |
| Cc1cc(=O)oc2c(C)c(OC(C)C(=O)NCc3ccncc3)ccc12 (stereo not drawn) | -11.3% |
| COc1ccccc1-c1nc(-c2ccc(-n3cccn3)nc2)no1 | 2.48% |

| Structure (SMILES) | inhibition |
| --- | --- |
| c1cncc(-c2nnc3n2C2(CCCCC2)Cc2ccccc2-3)c1 | -1.82% |
| CCOc1ncccc1C(=O)NNC(=O)c1cn(-c2ccccc2)nc1-c1ccccc1 | 2.51% |
| CC(=O)Nc1ccc(S(=O)(=O)NCCSc2ccc(C)cc2)cc1 | -12.3% |
| Cc1cccc(-c2nnc(-c3cccc(S(=O)(=O)N4CCCC4)c3)o2)c1 | 6.44% |
| CCN1CCN(c2cc(C)c3cc(NC(=O)c4cccnc4)ccc3n2)CC1 | -9.13% |
| OCc1cc2c([nH]c3ccccc32)c([C@@H](O)CO)n1 | -4.94% |
| COc1nc(OC)nc(N2CCC(c3nc(C)cc(-c4ncc[nH]4)n3)CC2)n1 | -10.1% |
| COc1ccccc1Cc1cnc(C2CCCN(C(=O)c3ccnc(C)n3)C2)o1 (stereo not drawn) | -2.9% |
| COC(=O)c1cccc(N(C(=O)c2cnccn2)C(C(=O)NC2CCCCC2)c2ccc(OC)c(OC)c2)c1 (stereo not drawn) | -9.26% |
| CC(=O)O[C@H]1CC[C@]2(C)[C@H]3Cc4c(cc(-c5cccnc5)oc4=O)O[C@]3(C)CC[C@H]2C1(C)C | 1.11% |
| COc1cccc(N2CCN(C(=O)CCC3=NS(=O)(=O)c4ccc(C)cc4N3)CC2)c1 | -26.5% |
| N#Cc1ccccc1OCC(=O)Nc1ccc(-c2cn3ccsc3n2)cc1 | 46.9% (active) |
| COc1ccc(CCNC(=O)c2ccc3ccccc3c2)cc1OC | -2.29% |
| Cc1ccc2occ(CC(=O)Nc3sc4c(c3C(=O)NCc3cccnc3)CCCC4)c2c1 | 33.6% (active) |
| CCCc1cc(=O)oc2cc(OCC(=O)NCc3ccc(OC)cc3)ccc12 | 30.6% (active) |
| Cn1c(=O)c2c(SCC(=O)N3CCC(Cc4ccccc4)CC3)nc(-c3cccs3)nc2n(C)c1=O | 2.08% |
| NC(=O)c1ccccc1OCC(=O)Nc1cc(Cl)ccc1Oc1ccccc1 | -1.08% |
| CC(OC(=O)c1cn(-c2ccccc2)nc1-c1cccnc1)C(=O)Nc1cccc(S(=O)(=O)N(C)C)c1 (stereo not drawn) | 41.1% (active) |
| Cn1nc(C(=O)NCCN2CCOCC2)c2c1-c1ccccc1CC2 | 2.07% |
| Cc1ccc(-c2nnc(NC(=O)C(c3ccccc3)c3ccccc3)o2)c(C)c1 | 2.51% |
| Cc1nn(C)cc1C(=O)Nc1cnn(C)c1C(N)=O | 5.15% |
| CC(NC(=O)c1ccc2ncnc(N3CCOCC3)c2c1)c1ccccc1 (stereo not drawn) | 9.89% |
